# Laboratory results taken from PubChem BioAssay.
# Calls of active or inactive are those of the source. Unless noted, the rule behind the calls is not given here.
# Columns and labels:
# [1] = tested on: XIP peptide (Xip251-270) binding; assay: XIP fragment 251-270 binding compounds – biochemical, small-molecule microarray, fluorescence 635/667 nm, 0.1 µg/mL protein, primary screen (AID 1182); details: fluorescent protein binding, 635 nm, higher = more signal, called active from +8 up or from −8 down
# XIP peptide (Xip251-270) = assay: compounds binding XIP fragment 251-270 – biochemical, small-molecule microarray, fluorescence 635/667 nm, 0.5 µg/mL protein, primary screen (AID 1183); details: fluorescence 635 nm, higher = more signal
# [2] = blood-stage malaria parasite viability loss – strain 3D7, DAPI fluorescence, 100 nL, primary screen (AID 1184);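 note: parasites grown inside human red blood cells in medium with human serum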; details: P. falciparum 3D7 growth, 3 d, higher = more signal
# [3] = molecular target: Homeobox protein Hox-A13 (Mus musculus) (UniProt Q62424); assay: disruptors of Hoxa13 oligonucleotide interaction – biochemical, fluorescence polarization, labeled oligonucleotide, primary screen (AID 1185); details: Hoxa13:DNA binding, 15 min, higher = more signal, called active from +8 up or from −8 down
# Chain of Homeobox protein Hox-A13 (Mus musculus) (Q62424 whole entry, looked up): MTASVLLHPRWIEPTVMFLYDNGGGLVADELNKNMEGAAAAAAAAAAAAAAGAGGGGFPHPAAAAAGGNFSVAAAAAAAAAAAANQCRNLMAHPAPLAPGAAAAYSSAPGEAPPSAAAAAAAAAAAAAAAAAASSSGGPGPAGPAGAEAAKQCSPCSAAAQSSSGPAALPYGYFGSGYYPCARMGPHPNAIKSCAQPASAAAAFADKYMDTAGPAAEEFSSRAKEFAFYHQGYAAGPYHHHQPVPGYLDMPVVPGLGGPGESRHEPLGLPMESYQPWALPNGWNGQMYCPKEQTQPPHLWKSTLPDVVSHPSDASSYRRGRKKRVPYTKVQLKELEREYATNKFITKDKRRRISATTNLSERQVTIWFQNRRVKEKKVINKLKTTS
# [4] = blockers of DNA damage checkpoint Chk1 activation – imaging, HeLa, hydroxyurea, phospho-Chk1 antibody, percent positive cells, primary screen (AID 1186); details: hydroxyurea-induced phospho-Chk1 immunofluorescence imaging, higher = more signal
# [5] = blockers of DNA damage checkpoint Chk1 activation – imaging, HeLa, hydroxyurea, phospho-Chk1 nuclear intensity, primary screen (AID 1187); details: hydroxyurea-induced phospho-Chk1 immunofluorescence imaging, higher = more signal
SMILES,composite z-score [1],composite z-score (XIP peptide (Xip251-270)),z-score [2],z-score [3],z-score [4],z-score [5]
Cc1ccc(S[C@]2(C(=O)NC3CC3)CC(=O)N(Cc3ccccc3)[C@@H]2c2ccc(CO)cc2)cc1,0.795 (inactive),0.327,-0.308,-2.47 (inactive),0.0616 (inactive),0.0892 (inactive)
CCCCC(O)C1C=CC2C(=O)N(C3CCCCC3)C(=O)C2N1Nc1ccc(OC)cc1 (configuration not stated),0.222 (inactive),0.808,-0.265,-3.58 (inactive),0.895 (inactive),0.719 (inactive)
C[C@]1(C(=O)NCc2ccccc2)c2ccccc2C(=O)N(Cc2cc(F)cc(C(F)(F)F)c2)[C@H]1c1ccc(CO)cc1,0.753 (inactive),0.518,-0.327,-3.43 (inactive),-0.603 (inactive),-0.552 (inactive)
CC(C)Cc1ccc(CN2CC[C@@H](NS(=O)(=O)c3ccccc3)C2)cc1,-0.479 (inactive),0.0054,-0.438,-4.79 (inactive),-0.853 (inactive),-1.1 (inactive)
Cc1ccc(S[C@]2(C(=O)NCC(C)C)CC(=O)N(Cc3ccccc3)[C@@H]2c2ccc(CO)cc2I)cc1,0.0656 (inactive),0.292,-0.769,-3.29 (inactive),0.292 (inactive),0.556 (inactive)
CC(C)CNC(=O)[C@@]1(c2ccc([N+](=O)[O-])cc2)CC(=O)N(CC23CC4CC(CC(C4)C2)C3)[C@@H]1c1ccc(CO)cc1,1.1 (inactive),0.796,0.0716,-4.17 (inactive),-0.471 (inactive),-0.141 (inactive)
CCOC(=O)C[C@H]1[C@H](OC(=O)c2ccccc2-c2ccccc2)[C@@H](NC(=O)Cc2ccc(OC)cc2)c2cc(OCCCO)ccc2N1C(=O)c1ccccc1,0.277 (inactive),0.127,-1.6,-3.88 (inactive),0.422 (inactive),0.137 (inactive)
CC(C)CNC(=O)[C@@]1(c2ccc([N+](=O)[O-])cc2)CC(=O)N(CC23CC4CC(CC(C4)C2)C3)[C@@H]1c1ccc(CO)cc1I,0.106 (inactive),0.719,-0.534,-3.42 (inactive),-0.264 (inactive),-0.135 (inactive)
COc1ccc(CCNC(=O)[C@@H]2c3ccccc3C(=O)N(Cc3ccc(OC(F)(F)F)cc3)[C@H]2c2ccc(CO)cc2)cc1,0.987 (inactive),0.486,-0.756,-4.53 (inactive),-0.232 (inactive),-0.312 (inactive)
C=CCNC(=O)[C@H]1[C@@H]2C(=O)O[C@@H](c3ccccc3)[C@@H](c3ccccc3)N2[C@@H](c2ccc(O)cc2)[C@]12C(=O)N(C(=O)OCCOC)c1ccc(C#CCCO)cc12,0.855 (inactive),0.72,-0.353,-3.9 (inactive),-0.537 (inactive),-0.532 (inactive)
C=CCC(OC(C)=O)[C@@H]1[C@@H](N(Cc2cc3ccccc3o2)C(=O)c2ccc(C)cc2)c2cc(OCCCO)ccc2N1C(=O)c1ccc2ccccc2c1 (some centres not stated),-0.014 (inactive),-0.152,-0.585,-1.33 (inactive),-0.252 (inactive),0.0758 (inactive)
Cc1cc(C)c(C(O)C2C=CC3C(=O)N(C)C(=O)C3N2Nc2ccccc2)c(C)c1 (configuration not stated),-0.0222 (inactive),0.794,0.642,-2.71 (inactive),0.195 (inactive),-0.137 (inactive)
C=C[C@@H](COC(C)=O)N(Cc1ccccc1[N+](=O)[O-])S(=O)(=O)c1ccc(Br)cc1,2.18 (inactive),0.387,-0.43,-2.89 (inactive),-0.472 (inactive),-0.567 (inactive)
C=CC(=C)C1=CCO[C@@H]1[C@H]1CCCN1S(=O)(=O)c1ccccc1[N+](=O)[O-],0.162 (inactive),0.281,-1.51,-2.41 (inactive),-0.0283 (inactive),0.0588 (inactive)
CC(=CC1CCCCC1)[C@@H](NC(=O)c1ccc(C(F)(F)F)cc1)c1ccc(-c2ccccc2)cc1,-0.138 (inactive),-0.569,-0.0178,-1.48 (inactive),0.191 (inactive),0.498 (inactive)
O=C1c2ccccc2[C@@]2(Cc3ccccc3N(Cc3ccccc3)C2=O)[C@H](c2ccc(CO)cc2)N1C1CCCCC1,-0.204 (inactive),0.299,-0.0438,-1.21 (inactive),0.0191 (inactive),0.359 (inactive)
COc1ccc(C#Cc2ccc3c(c2)[C@]2(C(=O)N3)[C@H](c3ccc(O)cc3)N3[C@H](c4ccccc4)[C@H](c4ccccc4)OC(=O)[C@H]3[C@@H]2C(=O)N2CCCCCCC2)cc1,0.59 (inactive),0.644,-2.08,3.13 (inactive),-0.184 (inactive),-0.0916 (inactive)
C[C@]1(C(=O)NCc2ccccc2)c2ccccc2C(=O)N(Cc2ccc(OC(F)(F)F)cc2)[C@H]1c1ccc(CO)cc1,0.379 (inactive),0.317,-2.01,-3.67 (inactive),-0.347 (inactive),-0.341 (inactive)
CCCC[C@H]1OB(O)C[C@H]2C1=C(C)C[C@H]1C(=O)N(Cc3ccccc3)C(=O)[C@H]12,0.0643 (inactive),0.911,0.508,-7.36 (inactive),-0.128 (inactive),-0.379 (inactive)
Cc1ccc(S[C@]2(C(=O)NCCN3CCOCC3)CC(=O)N(Cc3cc(C(F)(F)F)cc(C(F)(F)F)c3)[C@@H]2c2ccc(CO)cc2I)cc1,0.476 (inactive),0.241,0.439,-2.98 (inactive),-0.064 (inactive),-0.0538 (inactive)
C=CC[C@@]1(C(=O)N2CCOCC2)N=C(c2ccc(OCCCO)cc2)O[C@@H]1c1ccccc1N=[N+]=[N-],1.18 (inactive),0.598,-1.75,-3.44 (inactive),-0.217 (inactive),-0.141 (inactive)
O=C1O[C@H](c2ccccc2)[C@H](c2ccccc2)N2[C@H]1[C@@H](C(=O)N1CCN(c3ncccn3)CC1)[C@]1(C(=O)Nc3ccccc31)[C@H]2c1ccc(OCCO)cc1,-0.161 (inactive),0.219,-2.39,2.46 (inactive),-0.54 (inactive),-1.1 (inactive)
O=C1O[C@H](c2ccccc2)[C@H](c2ccccc2)N2[C@H]1[C@@H](C(=O)O)[C@]1(C(=O)Nc3ccc(C#CC4(O)CCCCCC4)cc31)[C@H]2c1ccc(OCCO)cc1,1.31 (inactive),0.599,0.362,-6.3 (inactive),-0.125 (inactive),-0.198 (inactive)
Cc1ccc([C@H]2[C@H](C(=O)O)[C@H](Sc3ccccc3)[C@@H](C(C)C)N2S(=O)(=O)c2ccc(C)cc2)cc1,2.49 (inactive),0.787,-0.619,-6 (inactive),0.237 (inactive),-0.0069 (inactive)
O=C/C=C/c1ccc2c(c1)OCO2,-0.316 (inactive),-0.232,0.775,1.04 (inactive),0.284 (inactive),0.774 (inactive)
CCCCC=C[C@@H](NC(=O)c1ccc(C(=O)OC)cc1)c1ccccc1,2.97 (inactive),0.0677,-1.38,-4.21 (inactive),0.492 (inactive),0.256 (inactive)
CCOC(=O)[C@H]1C/C=C/C[C@H](C(=O)OCC)C(=O)O[C@H]2[C@@H](OC)O[C@H](CO)[C@@H](OC(=O)Nc3ccc4c(c3)OCO4)[C@@H]2OC1=O,1.28 (inactive),0.832,-1.95,-2.27 (inactive),-0.18 (inactive),-0.0843 (inactive)
